In all, about 48,000 compounds went through this assay and about 13,000 (27%) showed an effect of 50% or more. The list shows a part of the results.
The molecules below were run on Wolbachia pipientis (assay: Anti-Wolbachia Cell-Based Screen). Settings: 5 µM.
Type: functional
Set-up: scale not given: in the data most compounds retested in dose-response had high values

Compared with `CC(CCN1CCC(n2cc(CCO)nn2)CC1)c1ccccc1` (centres undefined), `COCc1cn(C2CCN(CCC(C)c3ccccc3)CC2)nn1` (centres undefined) is higher in “Percent Effect” value: 92.59% for the first, 99.11% for the second.

Compared with `COCc1cn(C2CCN(Cc3ccc(Cl)s3)CC2)nn1`, `COCc1cn(C2CCN(C(=O)Cc3ccsc3)CC2)nn1` is lower in “Percent Effect” value: 0.9369% for the first, -0.9661% for the second.

Compared with `CNCc1cn(C2CCN(C(=O)NCc3ccco3)CC2)nn1`, `CNCc1cn(C2CCN(CCC(C)c3ccccc3)CC2)nn1` (centres undefined) is higher in “Percent Effect” value: 17.43% for the first, 95.9% for the second.

Compared with `CSC(C)CCN1CCC(n2cc(C3CCCCC3)nn2)CC1` (centres undefined), `CCCC(C)CN1CCC(n2cc(CCCO)nn2)CC1` (centres undefined) is higher in “Percent Effect” value: -13.53% for the first, -3.716% for the second.

Going from `CSCc1noc(CN(C)C(C)c2nc(C)sc2C)n1` (centres undefined) to `COCCc1noc(CN(C)C(=O)C(C)N2CCc3ccccc3C2)n1` (centres undefined), the “Percent Effect” value rises from -2.011% to 110.4%.

Compared with `CC(C)C(=O)NC1COC2(CCN(C(=O)c3ccc[nH]3)CC2)C1` (centres undefined), `NC(=O)N1CCC2(CC1)CN(c1ncccn1)CCO2` is lower in “Percent Effect” value: 3.438% for the first, -107.3% for the second.

First: O=C(c1cc(-n2cccn2)ccn1)N1CCOc2ncccc21
Second: CC1(c2[nH]ncc2C(N)=O)CCN(c2ncccn2)CC1
The “Percent Effect” value of the first is lower: -22.54% for the first, 105.4% for the second.

Compared with `CC(C)c1cc(CN(C)C(=O)C(C)N2CCc3ccccc3C2)no1` (centres undefined), `CC(C(=O)N(C)Cc1noc(C2CCC2)n1)N1CCc2ccccc2C1` (centres undefined) is lower in “Percent Effect” value: 103.9% for the first, 96.98% for the second.

First: COc1cccc2c1N(Cc1noc(C3CC3)n1)CCC2
Second: Cc1noc(C2CCCN(CC(=O)N3CCc4ccccc4C3)C2)n1 (centres undefined)
The “Percent Effect” value of the first is lower: -4.254% for the first, 4.147% for the second.

Going from `CC(C(=O)N(C)C)N1CCc2onc(-c3cccc(F)c3)c2C1` (centres undefined) to `COCCc1noc(CN(C)C(=O)c2cccc(N3CCCC3=O)c2)n1`, the “Percent Effect” value rises from -12.34% to -10.13%.

Going from `COCCc1noc(CN(C)C(=O)C2COc3ccccc3C2)n1` (centres undefined) to `CCCn1cnnc1CNC(=O)C1COc2c(cccc2OC)C1` (centres undefined), the “Percent Effect” value falls from -1.856% to -10.56%.

Compared with `CN(Cc1cc(C2CC2)on1)C(=O)C(c1cccnc1)N1CCCC1` (centres undefined), `O=C(CCN1C[C@@H]2CC[C@H]1C2)N1CCN(c2cccc(Cl)c2)C(=O)C1` is higher in “Percent Effect” value: -7.414% for the first, 108.3% for the second.

First: Cc1cc(C)cc(N2CCN(C(=O)CCN3C[C@@H]4CC[C@H]3C4)CC2=O)c1
Second: Cc1ccc(N2CCN(C(=O)CN3C[C@@H]4CC[C@H]3C4)CC2=O)cc1
The “Percent Effect” value of the first is lower: 110.5% for the first, 111.2% for the second.

First: Cc1ccc2oc(=O)n(CCC(=O)N3CCN(C)C(=O)C3)c2c1
Second: COc1cccc(N2CCN(C(=O)CCO)CC2=O)c1
The “Percent Effect” value of the first is higher: 7.292% for the first, 0.6756% for the second.

Going from `COc1cccc(N2CCN(C(=O)C(O)c3cccc(Cl)c3)CC2=O)c1` (centres undefined) to `Cc1ccc(N2CCCC(N3CCC(CO)CC3)C2=O)cc1` (centres undefined), the “Percent Effect” value rises from -25.1% to -5.905%.

Compared with `CN(C)c1nc2c(c(N(C)C)n1)CCN(C(=O)CN1C[C@@H]3CC[C@H]1C3)C2`, `COCCN1C[C@H]2CC[C@@H]1CN(C(=O)CCc1c(C)nn(C)c1C)C2` is higher in “Percent Effect” value: -4.711% for the first, 8.536% for the second.

Going from `CC(C)Cn1cncc1Cn1cccc(C(F)(F)F)c1=O` to `CC(C)Oc1ccccc1C(=O)NCCc1nncn1C`, the “Percent Effect” value falls from 13.38% to -7.55%.

Compared with `COc1ccccc1C(=O)NC(C)CC(=O)O` (centres undefined), `CCC(C)NC(=O)c1nn(C)c(NC(=O)c2ccccc2OC)c1F` (centres undefined) is higher in “Percent Effect” value: 5.398% for the first, 131.5% for the second.

Compared with `COc1ccccc1C(=O)Nc1c(F)c(C(=O)NCCC(C)C)nn1C`, `CCN(CC)CCn1cc(NC(=O)c2ccccc2OC)cn1` is lower in “Percent Effect” value: 138.9% for the first, 7.312% for the second.

First: COc1cccc(C(=O)NC(C)CCN2CCOCC2)c1F (centres undefined)
Second: Cc1nc2c(c(N3CCN(c4ncccc4C(N)=O)CC3)n1)CCNC2
The “Percent Effect” value of the first is higher: 4.529% for the first, -20.98% for the second.

Going from `Cc1cnc(N2CCC3(CC2)CC3CNC(=O)N(C)C)nc1` (centres undefined) to `CN(C)C(=O)c1cn[nH]c1C1(C)CCN(c2ncccn2)CC1`, the “Percent Effect” value rises from -2.686% to 98.94%.

Going from `CC(C)=CCC1(C(=O)O)CCCN(c2ccnc(C)n2)C1` (centres undefined) to `Cc1nccc(N2CCCC(C)(c3[nH]ncc3C(N)=O)C2)n1` (centres undefined), the “Percent Effect” value rises from -9.118% to 108.3%.

Going from `CN(C)C(=O)CC1CC2(CCN(c3ncccn3)CC2)c2ccccc21.O=C(O)C(F)(F)F` (centres undefined) to `CC1(c2[nH]ncc2C(N)=O)CCN(S(=O)(=O)c2ccccc2)CC1`, the “Percent Effect” value rises from 8.977% to 129%.

Compared with `CN1C(=O)CCC12CCN(S(=O)(=O)c1ccccc1)CC2`, `CCN1CCNC(=O)C12CCN(S(=O)(=O)c1ccccc1)CC2` is higher in “Percent Effect” value: -37.9% for the first, -28.29% for the second.

`Cc1ccc(-c2cn[nH]c2C2CCCN(c3ccnc(C)n3)C2)cc1` (centres undefined) was tested, and the “Percent Effect” value was -2.431%.

— ChEMBL document CHEMBL3988442, “University of Dundee, Small-Polar-MMV Screening Library” (2021)
